Experimental data: PubChem BioAssay AID1159580 (chemical genetic matrix, 2015)
In all, about 5,500 compounds went through this assay and about 2,000 (36%) were called active. Roughly 18% stayed inconclusive and do not appear here. Cut-off read from the data, not from the text of the source: active = normalized growth mostly below about 0.91 (no sharp cut-off); inconclusive = no clear call, values can overlap the other calls; inactive = mostly above about 0.92. The list shows a part of the results.

Test: chemical genetic growth profiling, strain panel (AID 1159580);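 note: tested at 20 µM; growth read once vehicle control cultures reached saturation at 30 °C; 1 = growth at the plate median or of vehicle wells; lower values mean less growth of the strain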
Details: S. cerevisiae deletion strains, growth OD

Measured: normalized growth

Cc1cn([C@H]2C=C[C@@H](CO)O2)c(=O)[nH]c1=O
inactive: locus YAL040C, strain CLN3, hits give low values 0.999 | locus YCL061C, strain MRC1 (second series), hits give low values 1.01 | locus YDR363W, strain ESC2, hits give low values 0.976 | locus YER002W, strain NOP16, hits give low values 1 | locus YGR078C, strain PAC10, hits give low values 1.02 | locus YMR263W, strain SAP30, hits give low values 0.998 | locus YMR307W, strain GAS1, hits give low values 0.994 | locus YNL175C, strain NOP13, hits give low values 0.993 | locus YNL197C, strain WHI3, hits give low values 0.995 | locus YNL224C, strain SQS1, hits give low values 1 | locus YNL322C, strain KRE1, hits give low values 0.994 | locus YOR083W, strain WHI5 (second series), hits give low values 1.06 | locus YPL055C, strain LGE1, hits give low values 0.974 | locus YPL241C, strain CIN2, hits give low values 1
